Common to all, as to assay: MAPPIT interaction score (arbitrary units); higher = stronger binary interaction signal, active = hit call of the paper
One assay concerns the target Pdha. Particulars: pair source set: Lit-BM-16;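 active = MAPPIT score above the 99th percentile of random reference set scores in the same batch; inactive = at or below it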.
A further assay deals with Pgd. The settings on record: MAPPIT configuration: N-N; pair source set: DPIM.
The next assay has as its target qua. Particulars: MAPPIT configuration: N-N; pair source set: DPIM.
The target in a further assay is Pex3. The settings on record: MAPPIT configuration: N-C.
In another assay the target is SsRbeta. Particulars: MAPPIT configuration: N-C; pair source set: screen_3.
For the next assay, the target named is Pex14. Particulars: MAPPIT configuration: N-C; pair source set: screen_3.
A further assay concerns the target Pfdn1. The settings on record: MAPPIT configuration: N-N; pair source set: Curagen_high_conf.
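Further: HEK293T cells with Epo stimulation, STAT-responsive firefly luciferase reporter, fold induction versus unstimulated cells divided by the larger fold induction of two negative controls lacking either bait or prey.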

B1: Pdhb (protein)
chain: MLRTRLIQAASSAQRAFSTSQKALAAKQMTVRDALNSALDDELARDDRVFILGEEVAQYDGAYKVSRGLWKKYGDKRVIDTPITEMGFAGIAVGAAMAGLRPVCEFMTWNFSMQAIDHIINSAAKTFYMSAGAVNVPIVFRGPNGAASGVAAQHSQCFAAWYAHCPGLKVLSPYDAEDARGLLKSAIRDPDPVVFLENELVYGTAFPVADNVADKDFLVPIGKAKVMRPGKDITLVAHSKAVETSLLAAAELAKKGIEAEVINLRSIRPLDTATIFASVRKTHHLVTVENGWPQHGVGAEICARIMEDQTFFELDAPVWRCAGVDVPMPYAKTLEAHALPRVQDLVEATLKVLGGKVGKAAAANK
As for B1, the MAPPIT interaction score with Pdha (MAPPIT configuration: N-C) is 0.121 (inactive); in the assay with Pdha (MAPPIT configuration: N-N), 0.456 (inactive); in the assay with Pgd, -0.835 (inactive); with qua, -0.463 (inactive).

B2: heix (protein)
chain: MATSSQLLPNGNLSRNGKTKTEDGEEVEAVVGARAAGADAGVALTGRLTGHPSTSGTFMKLKTYLLALRPWSLSASLVPTLLGSALAYRSQWAEEFSLATFFLTAFTVVTVHCAGNVVNTYFDFIKGIDKQKADDRTLVDHILTKDEVVSLGAILYMAGCGGFVLLAVLSPAKMEHLALIYFGGLSSSFLYTGGIGFKYIALGDLVILILFGPISVLFAFMSQTGHLDWTTMGYAIPLALNTEAILHSNNTRDADNDRRAGIVTLAILIGRTASHVLYAMLLFAPYSLFFIFGLKYSLWFLLPLVTLPQAFQIEKRFRNEQTMHLVPRQTAKLNFFFGILYVVACCCAHQLPTFGLRRN
Consider B2, for which the MAPPIT interaction score with Pex3 (pair source set: screen_4) was -0.663 (inactive).

B3: hig (protein)
chain: MWSRQRMRHKPLWALISLTVLLLVLDKSNANTEPVETSTTSEPDASPGCRAPDVRFTIVKPEATTEQPLAKFETTQIYLPEDFTTADVEFVDSVPRHPNENHAAVINPYSLDLGDDHLHVGDAAASLVGDDDLGDEDEDHHGDPEDKRLNANRKQGKRRRAGSGRRRRIENENGQTGRGRGSRYKRHAILHDTEASPETDRWAGSKLAAEGDVYYVHIADILKSREPNRELKSKLHKLKMKARLNKCLAEGGKEKCTRLLKKKPKKKVVEKEQTLKKEKKFPKEEQSKEKVPENGQTPKEDELELDHPETAAAHHRRRGDSHAAELDQRDRSPRWRRRRSTEFKGDLGQLPPESGIGPEPEPLADQDLKDLQQYGNQSSSARVALLWQRVKRKSGKTTGALSRPKGGGDSSSKTTSRKDKGIYDEEAGYTPIHPDDPEFDEEEEEDEEVDILQQFTEVSEIRFPGEIGPMGDRRLCKIRCVKGKWVGPLCATNEEDDNGNVKFQPLYKSCHVNRIPSHLLLSYRNISVTPIPPNRGWRKTRLSKSTLLSNTEINVGWDLPHGHSLQARCQELGIYKLLGESRVLCSNGLWAPRMPSCVPTTVLTNYSEDSAPSIRIKIFNGSHSFEPSGVMAVPPHSTVLMDCMYPRVRGTPEWSWTSWYMQYSTGWSPAQEEKAVRYRLSIKNIENNDSGTFTCTSPRGLTNSIAVVVATSTCPQLTEPLAPLKLRLEGNKLGQRAHYECPEGFRLDGAWNATCLASGNWSSPTPTCHAIQCPRLELDDPHLSLIELNTSAWGRAVFKCQWGFKLTGPAQLDCEPSGVWSGPVPRCKVIQCVMPVAPLNGRIGGTSLSQRRLTVGALVTFSCNDGHSLVGESSIICTENGQWSHSPPFCKSQCPYPGDPPNGLIAPLKFNYDAGDYLSVQCRPGFVQSYEGPPERPKCQPDGRWSGPMPKCKSYEEV
As to B3, the MAPPIT interaction score with Pex3 (pair source set: screen_3) was 1.39 (inactive); with SsRbeta, -0.0878 (inactive).

B4: CG42540 (protein)
chain: MPDSMMDMEHRDHQLHRQQQQSHHHQPPRLTASTSTFAPPAPAGSQSEERDRDRDRERDHHLHHHQSNNVASSPLPVTASIQLHQQQPQQQQQQQPLTQLQQPQLREREHHQQQQQQQQQMMQQPQQQQQMQQPQQQLPHSHHALMQQSQQQQAIHRAEARRADEEISDKASTCGKLLIFLSVALVIMTLPFSLFVCFKVVQEYERAVIFRLGRLMQGGAKGPGIFFILPCIDSYARVDLRTRTYDVPPQEVLTKDSVTVSVDAVVYYRVSNATVSIANVENAHHSTRLLAQTTLRNTMGTRHLHEILSERMTISGTMQVQLDEATDAWGIKVERVEIKDVRLPVQLQRAMAAEAEAAREARAKVIAAEGEQKASRALREASEVIGDSPAALQLRYLQTLNTISAEKNSTIVFPLPIDLITYFLKTNEATTQQNARAAAAAIGNTPPPLQLAPQQQMGQQQQPQYQQPQQQQQQYQPQQQQQQQQQQPQQQDQLYQQGQQISSAM
For the molecule B4, in the assay with Pex14, the MAPPIT interaction score was 2.47 (inactive).

B5: Cpsf6 (protein)
chain: MADVVLDLYAEDLDKDFAGQAQDEFGGDGVDLYDDIGGPTESAASGGGGGGTPSADGAAGPGSGEPGERNSGGPNGVYHQSSGSLTPTMNRRYQLYVGNLTWWTTDQDIANSLRDIGVSDLQEVKFFENRANGQSKGFSVISLGSESSLRAVLDQLPKKEMHGQAPVVTYPSKQALTQFESLQKTRPVPPPQQNGPPRGPAPPSMGGGPMPTGHPGGPQGGGPPGHPPRGMNSIMQPGQYRPQHMSQVPQVGGPNSGPPRMQPPMHPQGGLMGNQQPPPRYPSAQGQWPGQRPGGPRPGPPNGPPQRPMFQGGPMGMPVRGPAGPDWRRPPMHGGFPPQGPPRGLPPAPGPGGPHGAPAPHVNPAFFNQPGGPAQHPGMGGPPHGAPGPQPGMNMPPQQGMNMTPQHGPPPQFAQHGPRGPWPPPQGKPPGPFPDPQQMGPQLTEVEFEEVMSRNRTVSSSAIARAVSDAAAGEYSSAIETLVTAISLIKQSKVAHDERCKILISSLQDTLHGIEAKSYNRRERSRSRERSHRSRQRRERSTSRYRERSRERERDRDRERERDGGSYRERSRSRERERQAPDHYRDDSRSVRPRKSPEPVVAEAAEAPSSKRYYEDRERYRSSDRERRDRDRDRDRERERDRDRREEHRSRH
Regarding B5, the MAPPIT interaction score with Pfdn1 is 0.767 (inactive).

The values above are taken from the supplement of paper PMC10105736.
